Data on 110 compounds can be found in PubChem BioAssay AID588342 (National Center for Advancing Translational Sciences (NCATS), 2011).

SMILES strings stand for the structures. Out of some 360,000 compounds screened, about 25,000 (6.9%) were called active. About 9% were inconclusive and are not listed. Calls come from the whole dose curve; as a rule, active = well fitted inhibition curve with a large enough effect; inconclusive = small, poorly fitted or top-dose-only effect; inactive = flat fitted curve, though single readings scatter. Shown is part of a subset that was picked to be rich in actives. Where a call stands in place of a potency, no number is given.
Potency is the fitted concentration of half-maximal effect.

In the assay the target is Luciferin 4-monooxygenase (Photinus pyralis) (UniProt P08659). As to the kind of experiment: qHTS profiling assay for firefly luciferase inhibitor/activator using purifed enzyme and Km concentrations of substrates (counterscreen for miR-21 project). Note: nearly all actives have a fitted effect of over 55% in size. To be noted: purified FLuc, luminescence inhibition; series mostly up to 57.5 µM. An outline of the steps: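 Purified P. pyralis luciferase, 10 nM final, with Km-level 10 uM D-luciferin and 10 uM ATP in 50 mM Tris acetate pH 7.5, 10 mM Mg acetate, 0.01% Tween-20, 0.05% BSA; 6-point qHTS titration about 60 µM downward; luminescence read.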
Sequence of Luciferin 4-monooxygenase (Photinus pyralis) (P08659 whole entry, looked up): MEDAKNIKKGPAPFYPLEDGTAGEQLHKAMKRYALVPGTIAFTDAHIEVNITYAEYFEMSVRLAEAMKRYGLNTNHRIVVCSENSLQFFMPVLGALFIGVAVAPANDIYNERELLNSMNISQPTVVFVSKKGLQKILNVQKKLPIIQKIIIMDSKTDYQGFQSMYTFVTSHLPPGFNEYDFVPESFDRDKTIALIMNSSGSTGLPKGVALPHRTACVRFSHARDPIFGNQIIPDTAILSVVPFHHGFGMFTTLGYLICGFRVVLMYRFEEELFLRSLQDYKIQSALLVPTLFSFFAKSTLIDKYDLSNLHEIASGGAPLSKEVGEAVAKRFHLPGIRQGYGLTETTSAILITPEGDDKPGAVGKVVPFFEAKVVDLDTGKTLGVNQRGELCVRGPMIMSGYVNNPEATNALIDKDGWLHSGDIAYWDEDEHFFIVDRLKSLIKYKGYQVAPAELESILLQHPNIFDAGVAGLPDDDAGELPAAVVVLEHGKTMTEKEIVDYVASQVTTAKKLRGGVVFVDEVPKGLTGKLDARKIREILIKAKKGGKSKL
For `O=C1N/C(=C/c2cccs2)C(=O)N1Cc1ccc(F)cc1`, the Potency entry is “inactive”.

With `CCOc1ccccc1C(=O)NCC(c1ccc(N(C)C)cc1)N1CCCC1` (stereo not given), the Potency result is “inactive”. Same read-out and setting: then `C=CCNC(=O)c1ccc(C)c(Br)c1`, with “inactive”; and `CCOC(=O)c1cc2c(nc1NC(=S)Nc1ccccc1)CC(C)(CC)OC2` (stereo not given), with “inactive”.

Take `O=C(Nc1cccc(NC(=O)c2ccco2)c1)c1cnccn1`: the Potency result is “inactive”. Same read-out and setting: the value for `CSc1ncccc1C(=O)NCc1ccccc1Cl` was “inactive”; that for `O=C(CSCc1ccccc1)N1CCc2ccccc21` was 2.39 µM (active). On the same count and under the same terms, the value for `CCOC(=O)CCc1c(C)c(C#N)c2[nH]c3ccccc3n2c1=O` was “inactive”; that for `O=C(NC1CCCC1)c1cc(-c2ccccc2)on1` was 5.36 µM (active); that for `Cc1onc(-c2ccccc2Cl)c1C(=O)OCc1nnc(-c2ccccc2)o1` was “inactive”.

For `CCOc1ccccc1NC(=O)CCn1cnnn1`, the Potency result is “inactive”.

Turning to `O=C(CN(c1cc(C(F)(F)F)ccc1Cl)S(=O)(=O)c1ccccc1)NCc1cccnc1`, the Potency entry is “inactive”. In the case of `COc1ccc(NC(=O)CN(C)C(=O)Cc2coc3cc(C)c(C)cc23)cc1`, the Potency result is “inactive”. `N#CC(C(=O)c1ccc(S(=O)(=O)N2CCCCCC2)cc1)c1nc2ccccc2[nH]1` (stereo not given): the Potency entry was “inactive”. On the same count and under the same terms, the value for `Nc1ccc(C(=O)N2CCN(S(=O)(=O)c3ccc(Cl)cc3)CC2)cc1[N+](=O)[O-]` was “inactive”. The same measure, in the same setting: the value for `Cc1nc2cc(NCc3cccs3)ccc2n1C` was 15.1 µM (active). With `COc1cc(/C=N/Nc2nc3ccccc3s2)ccc1O`, the Potency was 2.39 µM (active).

For the compound `COc1cc(-c2noc(C3CCCN(S(=O)(=O)c4cccc(Cl)c4)C3)n2)cc(OC)c1OC` (stereo not given), the Potency result is “inactive”. Same read-out and setting: then `Cc1ccc(S(=O)(=O)NC(=O)COc2ccccc2C)cc1`, with “inactive”; and `CCOC(=O)c1sc(N)c(C#N)c1COC(=O)C1=COCCO1`, with “inactive”. The same measure, in the same setting: then `CC(=O)COc1ccc2c(-c3ccccc3)cc(=O)oc2c1`, with 16.9 µM (active); and `O=C(CS(=O)(=O)c1cccc2nsnc12)N1CCN(c2cccc(Cl)c2)CC1`, with “inactive”; and `N#CCC(=O)NC1CCC(CC2CCC(NC(=O)CC#N)CC2)CC1` (stereo not given), with “inactive”. For the compound `Cc1ccc(S(=O)(=O)c2c(Nc3cccc(Cl)c3)sc(C(=O)c3ccc4c(c3)OCO4)c2N)cc1`, the Potency entry was “inactive”. Same read-out and setting: then `O=S1(=O)CCC(NC(=S)SCc2ccccc2Br)C1` (stereo not given), with “inactive”; and `O=c1c(-c2cccc(Cl)c2)c[nH]n1-c1ccccc1`, with 26.9 µM (active); and `COc1ccccc1OCCNc1cc(N2CCOCC2)ccc1[N+](=O)[O-]`, with 15.1 µM (active).

As for `COc1ccc(Cn2c(=O)c3oc4ccccc4c3n(CC(=O)Nc3ccc(F)cc3F)c2=O)cc1`, the Potency entry was “inactive”. On the same count and under the same terms, the value for `COc1ccc([C@H]2CC(=O)C=C(c3ccc(CO)cc3)C2)cc1` was “inactive”; that for `CCOc1ccccc1C1CC(c2cccc(NS(C)(=O)=O)c2)=NN1C(=O)c1ccccc1` (stereo not given) was “inactive”; that for `CC(C)c1ccc(NC(=O)COC(=O)c2ccc(CN3CCCC3=O)cc2)cc1` was “inactive”. On the same count and under the same terms, then `COc1ccc(-c2nn(CC(=O)NC3CCCC3)c3c2cnc2ccc(F)cc23)cc1`, with “inactive”; and `O=C(CNC(=O)c1ccc(Br)o1)Nc1ccccc1`, with “inactive”; and `CSCCNCc1cn(-c2ccc(F)cc2F)nc1-c1ccccc1C`, with “inactive”. For the compound `COc1cc(NC(=O)CN2CCN(S(=O)(=O)c3ccc(Br)cc3)CC2)cc(OC)c1`, the Potency entry is “inactive”.

As to `Cc1ccc(CNC(=O)CSc2c(C)cnc3c2c(=O)n(C)c(=O)n3C)cc1`, the Potency entry was “inactive”. The same measure, in the same setting: the value for `COc1ccccc1OCCNC(=O)C(CCSC)NC(=O)COc1ccccc1` (stereo not given) was “inactive”; that for `O=C(NC1CC(=O)N(c2ccc(F)cc2)C1)c1ccc(S(=O)(=O)N2CCCC2)cc1` (stereo not given) was “inactive”; that for `CC(=O)c1c(C)[nH]c(C(=O)OCC(=O)Nc2c(C)n(C)n(-c3ccccc3)c2=O)c1C` was “inactive”. Still for that read-out and setting: the value for `O=C(O)CCn1c(O)c(C=C2N=c3ccccc3=N2)sc1=S` was 1.07 µM (active).

For `CN(C)/N=C/c1cn(-c2ccccc2)nc1-c1cccnc1`, the Potency result was “inactive”. For the compound `COC(=O)c1cnn(-c2ccc(C(=O)Nc3ccc(OC(F)(F)F)cc3)cc2)c1N`, the Potency entry is “inactive”. Same read-out and setting: the value for `CC(=O)c1ccc(S(=O)(=O)N2CCN(C(=O)/C=C/c3ccc4ccccc4n3)CC2)cc1` was “inactive”; that for `CCN(Cc1ccccc1)C(=O)CCS(=O)(=O)c1ccc2c(c1)oc(=O)n2C` was “inactive”; that for `Cc1cc(N)n2nc(-c3ccc(C(C)(C)C)cc3)cc2n1` was 0.601 µM (active). The same measure, in the same setting: the value for `O=C(NCCc1ccco1)c1nn(Cc2ccccc2)c(=O)c2ccccc12` was “inactive”; that for `Cc1ccc(OCC(=O)Nc2ccc3oc(=O)ccc3c2)cc1C` was “inactive”. Same read-out and setting: the value for `CCc1ccc(NC(=O)N2CCN(C(=O)c3nsc4ccccc34)CC2)cc1` was “inactive”; that for `O=C(N/N=C/c1c(Cl)[nH]c2ccccc12)c1sc2ccccc2c1Cl` was 19 µM (active); that for `Cc1ccc(S(=O)(=O)N(C)CC(=O)NCC(c2ccc(F)cc2)N2CCOCC2)cc1` (stereo not given) was “inactive”. As to `O=C1N(Cc2ccc3c(c2)OCO3)c2ccccc2C1(O)c1c[nH]c2ccccc12` (stereo not given), the Potency entry is “inactive”.

For the compound `CC(C)NS(=O)(=O)c1ccc(OCC(=O)Nc2ccc3c(c2)OCCO3)cc1`, the activity change, negative = inhibition was 3.95% [at 2.3 µM] (inactive). For the compound `COC(=O)COc1ccc2c(c1C)O/C(=C\c1ccco1)C2=O`, the Potency is 2.13 µM (active).

With `O=C(NCC(c1cccs1)N1CCOCC1)c1cc(-c2ccccn2)nc2ccccc12` (stereo not given), the Potency result was “inactive”. Same read-out and setting: the value for `CCN(Cc1ccccc1)S(=O)(=O)c1ccc2c(c1)CCCN2C(C)=O` was “inactive”; that for `Oc1ccccc1-c1cc(-c2ccc(Cl)cc2)n[nH]1` was 0.953 µM (active). Same read-out and setting: then `COc1ccc2oc(=O)c(C(=O)N3CCCC3)cc2c1`, with “inactive”. On the same count and under the same terms, the value for `CC(C)(C)C1C/C(=C/c2ccco2)C(=O)/C(=C/c2ccco2)C1` (stereo not given) was “inactive”; that for `O=C1c2cccnc2C(Nc2ccc(S(=O)(=O)N3CCCCCC3)cc2)N1Cc1ccccc1` (stereo not given) was “inactive”. For `O=C(c1ccc2c(c1)OCO2)N1CCOCC1`, the Potency result is “inactive”. Same read-out and setting: the value for `Cc1cccc(Nc2cc(C)nc(-n3nc(C)cc3C)n2)c1` was “inactive”; that for `CN(C)c1nc(NN)nc(Nc2ccc(F)cc2)n1` was “inactive”. On the same count and under the same terms, then `CN(Cc1ccccc1)CC(O)COc1ccc(CNCc2cc3ccccc3s2)cc1` (stereo not given), with “inactive”; and `O=C(CCNC(=O)c1ccccc1Cl)NCc1ccco1`, with “inactive”.

`CCCN(CCC)CCNC(=O)Cn1cnc2sc(C)c(S(=O)(=O)N3CCC(C)CC3)c2c1=O`: the Potency result is “inactive”. On the same count and under the same terms, then `COc1ccc(CCN2C(=O)N(c3cccc(OC)c3)C(=O)C2CC(=O)Nc2ccccc2)cc1` (stereo not given), with “inactive”.

In the case of `COc1ccc(CCNc2nc(-c3ccc(F)cc3)cc(C(F)(F)F)n2)cc1OC`, the Potency entry is “inactive”. The same measure, in the same setting: the value for `Cc1ccc(NC(=O)CN(C)C(=O)c2cccc(S(=O)(=O)N3CCCC3)c2)cc1` was “inactive”; that for `COc1ccc(/C=C2\SC(=O)N(CCC(=O)NC3CCS(=O)(=O)C3)C2=O)cc1` (stereo not given) was 10.7 µM (active); that for `Cc1ccc(C(=O)NCCNC(=O)c2cnccn2)cc1` was “inactive”.

`O=C(CCS(=O)(=O)c1ccccc1Cl)Nc1ccc(S(=O)(=O)Nc2ncccn2)cc1`: the Potency entry is “inactive”. The same measure, in the same setting: then `CCCC(=O)Nc1ccc(NC(=O)c2sc3ccccc3c2Cl)cc1`, with “inactive”; and `O=C(CSc1ccccc1)Nc1nnc(/C=C/c2ccccc2)s1`, with “inactive”; and `COc1ccc2c(c1)CCc1c(C(=O)N3CCCC3)noc1-2`, with 12 µM (active). Same read-out and setting: the value for `O=C(Nc1ccncc1)c1cc(-c2ccccn2)nc2ccc(Br)cc12` was “inactive”. The same measure, in the same setting: then `O=P(O)(CN1CCCCC1)CN1CCCCC1`, with “inactive”.

As for `CCCCC/C=C/C1=CC(=O)C[C@H](c2ccc(Cl)cc2)C1`, the Potency result was “inactive”. On the same count and under the same terms, the value for `Cc1ccc(CCCOC(=O)C[N+]2(C)CCCC2)cc1` was “inactive”; that for `C/C(=N\OCC(=O)O)c1ccc(Cl)cc1` was “inactive”.

For `O=C(Nc1nnc(CCN2CCCCC2)s1)c1cccc(Cl)c1`, the Potency result is “inactive”. On the same count and under the same terms, then `Nc1ccc(-c2nnc(-c3ccc(-c4ccccc4)cc3)o2)cc1`, with 2.69 µM (active). The same measure, in the same setting: the value for `CC(C)NC(=O)NCCCCCCS(C)=O` (stereo not given) was “inactive”.

For `Cc1ccc(CCNC(=O)C2CCN(c3nnc(-n4cccc4CNc4ccc(C)cc4)s3)CC2)cc1`, the Potency result was “inactive”. Same read-out and setting: then `CCOC(=O)c1cc2c(=O)n3ccccc3nc2n(CC2CCCO2)c1=NC(=O)c1ccccc1F` (stereo not given), with “inactive”; and `CC(C)CCNC(=O)c1ccc2c(Cl)c3c(nc2c1)CCC3`, with 0.675 µM (active); and `CC(C)CC(=O)Nc1ccc(Cc2ccncc2)cc1`, with “inactive”. With `O=C(CCS(=O)(=O)c1cc(Br)cc2c1N(C(=O)C1CC1)CC2)Nc1ccc(Br)cc1F`, the Potency result was “inactive”.

With `CC(=O)Nc1cccc(-c2cnc3ccccc3n2)c1`, the Potency is 12 µM (active). The same measure, in the same setting: then `CCN(CC)C(CNC(=O)CSc1nnnn1-c1cccc(F)c1)c1ccco1` (stereo not given), with “inactive”; and `CN(CCO)c1ccc(/C=N/Nc2nncc3ccccc23)cc1`, with 0.0757 µM (active). For `COc1ccccc1/C=C/C(=O)NC(=S)N1CCOCC1`, the Potency is 12 µM (active). Still for that read-out and setting: the value for `Cc1ccccc1N1CC(c2nc3ccccc3[nH]2)CC1=O` (stereo not given) was “inactive”; that for `Cc1ccccc1Nc1nc(N)nc(CSc2ccccc2)n1` was 2.13 µM (active); that for `CCOCCCNC(=O)c1ccc2nc(CCc3ccccc3)oc2c1` was “inactive”.

Regarding `Cc1cccn2c(=O)c3cc(C(=O)NC(C)c4ccccc4)c(=N)n(CCCO)c3nc12` (stereo not given), the Potency result is “inactive”. For `S=C(NCCc1ccccc1)N1CCCCC1`, the Potency was 16.9 µM (active). On the same count and under the same terms, then `CC1CCCC(NC(=O)COC(=O)[C@@H]2CC(O)CN2S(=O)(=O)c2ccc3c(c2)OCCO3)C1C` (stereo not given in full), with “inactive”; and `CCOCc1nnc(NC(=O)CSc2ccc(C)cc2)s1`, with “inactive”. Same read-out and setting: the value for `COc1ccc(/C(O)=C2/C(=O)C(=O)N(c3nc(C)c(C)s3)C2c2ccco2)cc1` (stereo not given) was “inactive”; that for `CCCC(=O)NC(=S)Nc1ccc(CN2CCOCC2)cc1` was “inactive”. Still for that read-out and setting: the value for `CCc1ccccc1NC(=O)CSc1nnc(-c2ccccc2)c(-c2ccccc2)n1` was “inactive”.

`Cc1ccc(-n2ncc3c(=O)[nH]cnc32)c(C)c1`: the Potency result is “inactive”. On to `Cc1cccc(OCCNC(=O)CSc2ccc(C(F)(F)F)cc2[N+](=O)[O-])c1`, for which the Potency entry was “inactive”.

Consider `Cc1cc(C)cc(NC(=O)Cn2nc(N3CCN(c4ccccc4)CC3)ccc2=O)c1`, for which the Potency entry is “inactive”. Still for that read-out and setting: then `COc1ccccc1CSc1nc2ccccc2[nH]1`, with 13.5 µM (active); and `Cc1c(/C=N/N2C(=O)C3C4C=CC(C4)C3C2=O)c2ccccc2n1C` (stereo not given), with “inactive”; and `Cc1occc(=O)c1OCc1ccc(F)cc1`, with “inactive”. The same measure, in the same setting: then `NC(=O)N/N=C\c1cccs1`, with “inactive”. The same measure, in the same setting: the value for `CC(C)(C)N1CC(c2nc3ccccc3n2Cc2ccc(F)cc2)CC1=O` (stereo not given) was “inactive”.

In the case of `COc1cc(NC(=O)c2noc3c2CSc2ccccc2-3)cc(OC)c1OC`, the Potency result was “inactive”.
